This note sets out measurements from ChEMBL document CHEMBL1961873, “Compounds: GSK PKIS; Assays: Nanosyn kinase panel” (2012).

In experiment [1] the target is Mitogen-activated protein kinase kinase kinase kinase 4 (Homo sapiens) (UniProt O95819). As to conditions: at 1 µM.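 Note: reported figure is an averaged inhibition value.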
The target of experiment [2] is Dual specificity mitogen-activated protein kinase kinase 1 (Homo sapiens) (UniProt Q02750). As to conditions: at 0.1 µM.
Experiment [3] has the same target. As to conditions: at 1 µM.
Experiment [4] deals with Misshapen-like kinase 1 (Homo sapiens) (UniProt Q8N4C8). As to conditions: at 0.1 µM.
The target is the same in experiment [5]. Particulars: at 1 µM.
Experiment [6] concerns the target T1, Serine/threonine-protein kinase 4 (Homo sapiens) (UniProt Q13043).
T1 sequence (whole entry): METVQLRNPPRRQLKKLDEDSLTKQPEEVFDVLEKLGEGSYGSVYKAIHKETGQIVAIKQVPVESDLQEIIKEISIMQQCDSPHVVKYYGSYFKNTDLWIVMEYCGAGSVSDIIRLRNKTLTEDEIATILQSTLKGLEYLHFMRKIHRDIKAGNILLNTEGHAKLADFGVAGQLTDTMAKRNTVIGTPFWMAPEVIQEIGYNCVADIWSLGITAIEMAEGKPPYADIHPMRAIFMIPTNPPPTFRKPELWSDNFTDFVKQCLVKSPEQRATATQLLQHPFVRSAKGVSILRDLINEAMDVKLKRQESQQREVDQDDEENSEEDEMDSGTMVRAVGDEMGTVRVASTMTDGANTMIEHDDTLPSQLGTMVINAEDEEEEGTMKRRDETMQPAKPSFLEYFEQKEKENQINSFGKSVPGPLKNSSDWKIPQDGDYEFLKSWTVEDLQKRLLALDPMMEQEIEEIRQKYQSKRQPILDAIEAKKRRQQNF
Particulars: at 0.1 µM.

The target in experiment [7] is T1, Serine/threonine-protein kinase 4 (Homo sapiens). As to conditions: at 1 µM.
Experiment [8] addresses T2, Serine/threonine-protein kinase 3 (Homo sapiens) (UniProt Q13188).
T2 sequence (whole entry): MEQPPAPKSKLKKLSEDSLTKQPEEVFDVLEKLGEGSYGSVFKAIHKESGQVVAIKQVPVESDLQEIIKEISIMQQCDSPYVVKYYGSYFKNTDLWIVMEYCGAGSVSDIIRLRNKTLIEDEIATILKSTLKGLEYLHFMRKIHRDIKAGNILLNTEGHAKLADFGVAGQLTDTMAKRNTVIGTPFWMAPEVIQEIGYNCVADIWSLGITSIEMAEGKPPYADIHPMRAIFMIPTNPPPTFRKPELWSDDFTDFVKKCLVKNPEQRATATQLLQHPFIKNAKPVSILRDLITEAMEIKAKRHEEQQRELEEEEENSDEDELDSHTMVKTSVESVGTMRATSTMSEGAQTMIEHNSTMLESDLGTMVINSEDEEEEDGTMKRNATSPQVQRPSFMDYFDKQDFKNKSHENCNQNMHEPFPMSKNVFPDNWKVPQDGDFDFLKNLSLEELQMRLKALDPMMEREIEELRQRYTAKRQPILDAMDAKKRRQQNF
Particulars: at 0.1 µM.

Experiment [9] has as its target T2, Serine/threonine-protein kinase 3 (Homo sapiens). Particulars: at 1 µM.
The target of experiment [10] is Serine/threonine-protein kinase 26 (Homo sapiens) (UniProt Q9P289). As to conditions: at 0.1 µM.
Chain of Serine/threonine-protein kinase 26 (Homo sapiens) (Q9P289 2-416 limits assumed): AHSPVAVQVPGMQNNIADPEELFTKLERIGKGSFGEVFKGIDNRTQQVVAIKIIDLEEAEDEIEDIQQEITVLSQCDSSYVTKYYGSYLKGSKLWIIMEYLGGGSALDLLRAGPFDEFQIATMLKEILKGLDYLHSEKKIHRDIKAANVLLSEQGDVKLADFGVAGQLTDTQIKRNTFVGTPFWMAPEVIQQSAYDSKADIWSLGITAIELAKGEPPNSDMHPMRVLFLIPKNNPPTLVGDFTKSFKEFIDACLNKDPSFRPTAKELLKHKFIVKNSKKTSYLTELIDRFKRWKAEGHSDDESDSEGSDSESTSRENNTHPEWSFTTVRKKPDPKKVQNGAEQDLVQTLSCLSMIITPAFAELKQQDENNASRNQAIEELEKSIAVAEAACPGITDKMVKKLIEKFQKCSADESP

Chain of Mitogen-activated protein kinase kinase kinase kinase 4 (Homo sapiens) (O95819 2-1239 limits assumed): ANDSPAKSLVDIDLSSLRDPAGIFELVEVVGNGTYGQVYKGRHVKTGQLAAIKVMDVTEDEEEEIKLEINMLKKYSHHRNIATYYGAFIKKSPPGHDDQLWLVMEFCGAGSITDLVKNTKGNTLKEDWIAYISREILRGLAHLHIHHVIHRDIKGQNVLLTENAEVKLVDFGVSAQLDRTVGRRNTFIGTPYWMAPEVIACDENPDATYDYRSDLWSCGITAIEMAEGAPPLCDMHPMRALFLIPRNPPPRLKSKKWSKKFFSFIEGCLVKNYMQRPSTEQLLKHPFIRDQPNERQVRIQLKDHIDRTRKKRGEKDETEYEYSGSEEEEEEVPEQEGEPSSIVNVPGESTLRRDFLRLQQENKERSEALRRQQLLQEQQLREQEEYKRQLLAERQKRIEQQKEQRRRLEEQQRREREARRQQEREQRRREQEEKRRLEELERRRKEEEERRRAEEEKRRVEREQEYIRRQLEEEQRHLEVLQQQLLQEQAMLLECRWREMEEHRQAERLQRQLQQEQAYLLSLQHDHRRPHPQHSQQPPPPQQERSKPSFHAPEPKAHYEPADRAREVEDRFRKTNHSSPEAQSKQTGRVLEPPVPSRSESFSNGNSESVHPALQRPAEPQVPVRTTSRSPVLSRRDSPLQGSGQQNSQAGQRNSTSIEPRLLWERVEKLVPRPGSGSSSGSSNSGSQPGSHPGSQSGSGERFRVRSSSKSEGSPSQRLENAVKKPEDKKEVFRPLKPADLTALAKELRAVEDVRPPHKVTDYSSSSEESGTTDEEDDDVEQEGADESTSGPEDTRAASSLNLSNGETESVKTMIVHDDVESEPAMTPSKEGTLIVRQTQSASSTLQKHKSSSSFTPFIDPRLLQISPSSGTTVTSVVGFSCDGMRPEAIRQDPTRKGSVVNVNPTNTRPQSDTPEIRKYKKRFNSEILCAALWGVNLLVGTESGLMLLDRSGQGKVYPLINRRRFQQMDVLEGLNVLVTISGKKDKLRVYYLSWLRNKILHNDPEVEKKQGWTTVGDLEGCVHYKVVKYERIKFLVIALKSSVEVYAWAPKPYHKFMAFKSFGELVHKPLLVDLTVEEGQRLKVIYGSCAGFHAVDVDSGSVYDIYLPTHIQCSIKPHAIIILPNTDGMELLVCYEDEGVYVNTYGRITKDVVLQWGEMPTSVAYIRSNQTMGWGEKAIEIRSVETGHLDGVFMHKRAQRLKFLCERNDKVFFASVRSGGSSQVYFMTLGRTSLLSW
Chain of Dual specificity mitogen-activated protein kinase kinase 1 (Homo sapiens) (Q02750 whole entry): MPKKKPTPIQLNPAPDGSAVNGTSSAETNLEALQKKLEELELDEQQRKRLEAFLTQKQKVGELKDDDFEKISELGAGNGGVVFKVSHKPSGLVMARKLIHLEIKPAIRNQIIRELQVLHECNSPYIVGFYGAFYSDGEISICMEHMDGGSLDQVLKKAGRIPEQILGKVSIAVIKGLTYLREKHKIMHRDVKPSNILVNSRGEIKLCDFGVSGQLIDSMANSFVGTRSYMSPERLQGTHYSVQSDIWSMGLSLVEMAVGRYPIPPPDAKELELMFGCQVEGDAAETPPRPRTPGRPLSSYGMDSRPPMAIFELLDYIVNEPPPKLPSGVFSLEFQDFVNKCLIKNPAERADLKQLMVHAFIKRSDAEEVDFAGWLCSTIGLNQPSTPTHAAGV
Chain of Misshapen-like kinase 1 (Homo sapiens) (Q8N4C8 whole entry, looked up): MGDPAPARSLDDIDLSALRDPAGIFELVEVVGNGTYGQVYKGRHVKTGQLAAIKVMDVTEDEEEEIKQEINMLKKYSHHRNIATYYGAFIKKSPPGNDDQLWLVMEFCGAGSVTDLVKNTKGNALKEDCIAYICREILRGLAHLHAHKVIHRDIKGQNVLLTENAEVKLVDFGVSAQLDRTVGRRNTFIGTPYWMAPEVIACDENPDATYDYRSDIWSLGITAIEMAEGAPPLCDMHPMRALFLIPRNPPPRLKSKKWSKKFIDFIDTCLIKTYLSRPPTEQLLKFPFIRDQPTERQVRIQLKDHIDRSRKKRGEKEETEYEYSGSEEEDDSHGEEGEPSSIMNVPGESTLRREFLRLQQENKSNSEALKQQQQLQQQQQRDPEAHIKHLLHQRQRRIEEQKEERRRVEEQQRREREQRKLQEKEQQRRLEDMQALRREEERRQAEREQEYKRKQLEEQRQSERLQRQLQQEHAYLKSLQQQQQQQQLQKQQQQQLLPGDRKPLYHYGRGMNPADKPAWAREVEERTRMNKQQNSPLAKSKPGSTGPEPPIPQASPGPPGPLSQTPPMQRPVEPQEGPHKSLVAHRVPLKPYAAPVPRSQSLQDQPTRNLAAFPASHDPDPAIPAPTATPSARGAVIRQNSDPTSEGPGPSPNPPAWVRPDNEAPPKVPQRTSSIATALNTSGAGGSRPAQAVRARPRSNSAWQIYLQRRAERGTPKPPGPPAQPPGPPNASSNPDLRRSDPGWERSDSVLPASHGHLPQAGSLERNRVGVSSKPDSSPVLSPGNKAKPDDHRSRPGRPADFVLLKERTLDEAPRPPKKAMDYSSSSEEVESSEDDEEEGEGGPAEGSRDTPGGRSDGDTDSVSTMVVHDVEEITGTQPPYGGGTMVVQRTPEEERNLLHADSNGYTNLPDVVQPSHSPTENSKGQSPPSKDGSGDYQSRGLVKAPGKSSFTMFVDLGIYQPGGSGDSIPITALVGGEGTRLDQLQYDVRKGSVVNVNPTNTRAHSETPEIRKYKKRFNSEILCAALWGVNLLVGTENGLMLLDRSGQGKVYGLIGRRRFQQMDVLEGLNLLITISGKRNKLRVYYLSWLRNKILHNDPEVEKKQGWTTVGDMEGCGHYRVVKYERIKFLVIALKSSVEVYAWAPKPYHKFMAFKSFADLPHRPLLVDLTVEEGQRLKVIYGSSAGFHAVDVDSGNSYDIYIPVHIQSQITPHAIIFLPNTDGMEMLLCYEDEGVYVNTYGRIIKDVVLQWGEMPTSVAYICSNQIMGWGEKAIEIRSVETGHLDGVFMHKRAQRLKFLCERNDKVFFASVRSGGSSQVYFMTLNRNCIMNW

For orientation: inhibition means the drop in the measured response relative to a control, in per cent. Take `CC(=O)Nc1cccc(C#Cc2cncnc2Nc2ccc(OCc3cccc(F)c3)c(Cl)c2)n1`: the inhibition in experiment [1] was 8.1%; in experiment [2], -0.39%; in [3], -1.7%; in experiment [4] it was 0.33%; in [5], 10.7%; in experiment [6], 4%. In addition, the inhibition in [7] amounted to 7.41%; in [8], 3.99%; in experiment [9], 8.13%; in experiment [10], 2.55%.
For `Cn1cc(C=C2C(=O)Nc3cccnc32)c2ccccc21`, the inhibition came out at 29% in experiment [1]; 2.69% in experiment [2]; 7.29% in [3]; 7.13% in experiment [4]; 23.6% in [5]; 13.7% in experiment [6]. For the same molecule, the inhibition came out at 47.9% in [7], 10.5% in experiment [8], 33.8% in [9] and 1.41% in [10].
Take `O=C(Nc1n[nH]c2nc(-c3ccco3)c(Br)cc12)C1CC1`: the inhibition in experiment [1] was found to be 8.55%; in experiment [2], 3.9%; in [3], 3.63%; in experiment [4], 5.14%; in experiment [5], 8.29%; in experiment [6] it was 5.17%. Besides, the inhibition in experiment [7] was 4%; in experiment [8] it was 6.08%; in experiment [9] it was 5.58%; in experiment [10], -1.82%.
With `CS(=O)(=O)CCNCc1ccc(-c2ccc3ncnc(Nc4ccc(OCc5cccc(F)c5)c(C(F)(F)F)c4)c3c2)o1`, the inhibition in experiment [1] amounted to 8.1%; in experiment [2], 5.38%; in experiment [3] it was 4.64%; in experiment [4], 4.62%; in [5], 7.1%; in [6] it was 3.92%. Besides, the inhibition in experiment [7] was 5.23%; in [8] it was 3.56%; in [9], 4.74%; in [10], -1.09%.
Regarding `COc1cc(C)c(NC(=O)CN(C)C)cc1Nc1nc(Nc2cccc(F)c2C(N)=O)c2cc[nH]c2n1`, the inhibition in [1] amounted to 17.8%; in experiment [2], 3.12%; in [3], 6.41%; in [4], 3.15%; in [5], 13.8%; in experiment [6], 4.73%. Also, the inhibition in experiment [7] came out at 17.7%; in experiment [8] it was 5.85%; in [9], 7.94%; in experiment [10], 0.41%.
In the case of `[O-][S+]1CCN(Cc2ccc(-c3ccc4ncnc(Nc5ccc(OCc6ccccc6)c(F)c5)c4c3)o2)CC1`, the inhibition in experiment [1] was -0.28%; in experiment [2] it was 2.4%; in experiment [3], 3.03%; in [4], 4.17%; in experiment [5], 1.42%; in experiment [6], 2.61%. Further, the inhibition in [7] was 2.36%; in experiment [8] it was 2.82%; in [9], 3.06%; in [10], -0.81%.
For `COc1ccc(-c2ccncc2)cc1C(N)=O`, the inhibition in experiment [1] came out at 11.4%; in [2], 4.89%; in [3], 4.05%; in [4] it was 6.61%; in [5], 8.92%; in experiment [6], 3.27%. Also, the inhibition was 7.82% in experiment [7], 4.87% in experiment [8], 6.68% in [9] and -1.91% in [10].
For `O=C1NC(=O)C(c2ccc(Cl)cc2)=C1Nc1ccc(Cl)c(C(=O)O)c1`, the inhibition in experiment [1] was 0.73%; in experiment [2], -2.44%; in experiment [3] it was -3.36%; in experiment [4], -0.82%; in experiment [5], -0.69%; in experiment [6] it was -1.86%. In addition, the inhibition in experiment [7] is -3.6%; in experiment [8] it was -2.71%; in experiment [9] it was -2.5%; in experiment [10], -0.06%.
In the case of `CCn1c(-c2nonc2N)nc2cncc(C(=O)N3CC[C@H](N)C3)c21`, the inhibition in experiment [1] is 5.7%; in experiment [2], 6.85%; in experiment [3], 6.13%; in [4], 7.01%; in [5], 6.82%; in experiment [6], 3.69%. Moreover, the inhibition is 4.11% in [7], 4.28% in experiment [8], 4.87% in [9] and -0.5% in experiment [10].
For `CCn1c(-c2nonc2N)nc2c(C#CC(C)(C)O)nc(OC[C@@H](N)c3ccccc3)cc21`, the inhibition in experiment [1] is 14.1%; in experiment [2] it was -0.93%; in experiment [3] it was 3.8%; in [4], -1.26%; in experiment [5], 9.85%; in experiment [6], -2.01%. The inhibition in experiment [7] was 15.2%; in [8] it was -1.88%; in experiment [9], 11.8%; in experiment [10], 1.4%.
`CN(C)c1cc2c(Nc3ccc4nc(Cc5ccccc5)[nH]c4c3)ncnc2cn1`: the inhibition in [1] was found to be 9.42%; in [2], 6.17%; in experiment [3] it was 5.42%; in experiment [4], 8.81%; in experiment [5], 9.2%; in experiment [6], 4.35%. Further, the inhibition is 3.57% in experiment [7], 4.95% in experiment [8], 2.18% in experiment [9] and -1.17% in experiment [10].
`Fc1cccc(COc2ccc(Nc3ncnc4sc(-c5cccs5)cc34)cc2Cl)c1`: the inhibition in experiment [1] came out at 6.34%; in experiment [2], 2.3%; in experiment [3], 4%; in [4], 1.45%; in experiment [5], 2.51%; in [6], 0.07%. In addition, the inhibition in experiment [7] is 0.3%; in experiment [8], -1.67%; in experiment [9], -0.19%; in experiment [10], -0.02%.
`CN1CCC(C(=O)Nc2n[nH]c3nnc(-c4ccccc4)cc23)CC1`: the inhibition turned out to be 14.1% in [1]; 6.89% in [2]; 5.56% in [3]; 6.64% in experiment [4]; 14.6% in [5]; 4.72% in experiment [6]. The inhibition in [7] was 13%; in experiment [8], 5.88%; in experiment [9] it was 9.3%; in [10], -0.64%.
As for `COc1cc(C=NNc2ncnc3c2cnn3-c2ccccc2)ccc1O`, the inhibition in [1] is 70.6%; in [2] it was 1.68%; in experiment [3], 1.06%; in [4], 24%; in experiment [5], 64.7%; in experiment [6], 2.58%. The inhibition in experiment [7] was found to be 11.5%; in [8], 3.41%; in experiment [9], 6.24%; in experiment [10] it was 1.85%.
Consider `CS(=O)(=O)CCNCc1ccc(-c2ccc3ncnc(Nc4ccc(OCc5ccccc5)c(Cl)c4)c3c2)o1`, for which the inhibition in experiment [1] was 3.37%; in experiment [2], 1.17%; in [3] it was 1.86%; in experiment [4] it was 1.93%; in experiment [5], 1.65%; in [6], 0.89%. The inhibition in experiment [7] is 2.54%; in experiment [8] it was -1.21%; in [9] it was 0.47%; in [10] it was 0.75%.
`Cc1cccc(-c2n[nH]cc2-c2ccc3ncccc3n2)n1`: the inhibition in experiment [1] was 30.9%; in experiment [2], 1.75%; in experiment [3], 1.88%; in [4], 4.05%; in experiment [5], 19.5%; in [6] it was -0.22%. The inhibition is 0.4% in experiment [7], -0.46% in experiment [8], 0.93% in experiment [9] and -1.15% in experiment [10].
For the molecule `CS(=O)(=O)CCNCc1nc(-c2ccc3ncnc(Nc4ccc(F)c(Cl)c4)c3c2)cs1`, the inhibition in experiment [1] was determined as 4.84%; in experiment [2] it was 1.19%; in experiment [3], 2.66%; in [4] it was 2.93%; in [5], 3.2%; in experiment [6], 4.8%. In addition, the inhibition was found to be 6.35% in experiment [7], 5.67% in experiment [8], 4.59% in [9] and 2.56% in experiment [10].
